Test results published in PubChem BioAssay.
Activity calls are given as the source filed them.

Assays:
[1] = system: Wnt5a (protein binding on small-molecule microarray); test: Wnt5a binders on small-molecule microarray, primary screen, biophysical, 635/667 nm fluorescence (AID 1142); conditions: 635 nm fluorescence, higher = more signal;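 further: fluorescence read at 667 nm with signal to noise per printed feature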
[2] = cell viability in Huh7 cells, primary screen, cytotoxicity control for HCV replication inhibitor project, CellTiter-Glo luminescence, basal, 48 h (AID 1143); conditions: Huh7 HCV replicon, higher = more signal, called active from +8 up or from −8 down;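 further: Huh7 hepatoma cells carrying a hepatitis C replication reporter with no stimulus; test concentration not given here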
[3] = CREB reporter modulators without forskolin, primary screen, cell-based, PC12, CRE-LacZ reporter, unstimulated (AID 1145); conditions: no forskolin, luminescence, 4.5 h, higher = more signal, called active from +8 up or from −8 down
[4] = CREB reporter modulators under forskolin, primary screen, cell-based, PC12, CRE-LacZ reporter, forskolin-stimulated (AID 1146); conditions: luminescence, 4.5 h, higher = more signal, called active from +8 up or from −8 down;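 further: PC12 cells with 6xCRE LacZ reporter stimulated by forskolin 10 µM; beta-galactosidase reporter signal reflecting CREB driven transcription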
[5] = target: Streptavidin (Streptomyces avidinii) (UniProt P22629); test: streptavidin binders on small-molecule microarray, primary screen, artefact control for SMM compound annotation, biophysical, 635/667 nm fluorescence (AID 1147); conditions: streptavidin binding, higher = more signal;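 further: signal reflects streptavidin binding to arrayed compounds as a control protein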
[6] = small-molecule binders of probe aInhba, primary screen, biochemical, small-molecule microarray, 635/667 nm fluorescence (AID 1148); conditions: higher = more signal;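 further: score merges 667nm spot fluorescence with signal-to-noise for antibody binding to printed compounds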
[7] = target: Torsin-1A (Homo sapiens) (UniProt O14656); test: torsin A binders from cell lysate, primary screen, small-molecule microarray, wild-type, 635/667 nm (AID 1149); conditions: COS7 hTOR1A-WT lysate, 635 nm fluorescence, higher = more signal
[8] = target: Torsin-1A (Homo sapiens) (UniProt O14656); test: small-molecule binders of mutant TOR1A in lysate, primary screen, cell lysate, small-molecule microarray, COS7 lysate, 635/667 nm fluorescence (AID 1150); conditions: COS7 hTOR1A mutant lysate, 635 nm fluorescence, higher = more signal;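 further: score pools 667 nm emission and signal to noise measuring lysate protein binding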
[9] = system: Sonic hedgehog protein (Shh); test: small-molecule binders of Shh protein, primary screen, biochemical, small-molecule microarray, 635/667 nm fluorescence (AID 1151); conditions: small-molecule microarray binding, 635 nm fluorescence; higher = more signal;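 further: Shh protein binding to compounds spotted on small-molecule microarray slides; score combines spot fluorescence intensity with signal-to-noise across triplicate slides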
[10] = E. coli DRC41 culture turbidity changes, primary screen, E. coli filamentation inducer project, strain DRC41, OD650, 48 h (AID 1152);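 further: E. coli MC1000 strain DRC41 lacking acrAB efflux pump and sulA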; conditions: E. coli DRC41 (acrAB sulA), higher = more signal, called active from +8 up or from −8 down
[11] = small-molecule binders of probe aLefty1, primary screen, biochemical, small-molecule microarray, 635/667 nm fluorescence (AID 1153); conditions: higher = more signal;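 further: score merges spot fluorescence with signal-to-noise ratio from the scanned slide images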
[12] = PSAC antagonists in infected red cells, primary screen, cell-based, P. falciparum Indochina, OD700, 1 h (AID 1154); conditions: P. falciparum Indochina infected RBC osmotic lysis, higher = more signal, called active from +8 up or from −8 down
[13] = PSAC antagonists in infected red cells, primary screen, cell-based, P. falciparum Indochina, OD700, 2 h (AID 1155);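 further: lysis reports solute entry through the parasite surface anion channel PSAC; channel blockers reduce lysis of infected cells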; conditions: P. falciparum Indochina infected erythrocytes, osmotic lysis OD700; higher = more signal, called active from +8 up or from −8 down
[14] = osmotic lysis modulators in infected erythrocytes, primary screen, PSAC antagonist project, cell-based, P. falciparum Indochina, OD700, 3 h (AID 1156); conditions: higher = more signal, called active from +8 up or from −8 down
[15] = PSAC antagonists in infected red cells, primary screen, cell-based, P. falciparum Indochina, OD700, 18 h (AID 1157); conditions: P. falciparum Indochina infected erythrocytes, osmotic lysis OD700, 18 h; higher = more signal, called active from +8 up or from −8 down
[16] = modulators of S6 phosphorylation in cells, primary screen, cell-based, A549, cytoblot, luminescence, serum-stimulated (AID 1158); conditions: A549 phospho-S6 cytoblot, 5 h, higher = more signal;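 further: serum-stimulated A549 lung adenocarcinoma cells; signal is phosphorylated S6 detected by cytoblot immunostaining with HRP secondary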
[17] = target: NADPH oxidase 2 (Homo sapiens) (UniProt P04839); test: NOX2-dependent H2O2 signal modulators, primary screen, NOX inhibitor project, cell-based, HEK293-NOX2, PMA-stimulated, Amplex Red fluorescence (AID 1159); conditions: 45 min, higher = more signal, called active from +8 up or from −8 down; further: test concentration not given here
[18] = target: NADPH oxidase 4 (Homo sapiens) (UniProt Q9NPH5); test: NOX4-dependent H2O2 signal modulators, primary screen, NOX inhibitor project, cell-based, HEK293-NOX4, tetracycline-induced, Amplex Red fluorescence (AID 1160); conditions: 45 min, higher = more signal, called active from +8 up or from −8 down
[19] = target: NADPH oxidase 5 (Homo sapiens) (UniProt Q96PH1); test: NOX5-dependent H2O2 signal modulators, primary screen, NOX inhibitor project, cell-based, HEK293-NOX5, Amplex Red fluorescence (AID 1161); conditions: HEK293-NOX5, ionomycin, 45 min, higher = more signal
[20] = A549 cell viability effects, profiling panel, calcein-AM fluorescence, 48 h, basal (AID 1162); conditions: higher = more signal; further: test concentration not given here

Chain of NADPH oxidase 5 (Homo sapiens) (Q96PH1 whole entry, looked up): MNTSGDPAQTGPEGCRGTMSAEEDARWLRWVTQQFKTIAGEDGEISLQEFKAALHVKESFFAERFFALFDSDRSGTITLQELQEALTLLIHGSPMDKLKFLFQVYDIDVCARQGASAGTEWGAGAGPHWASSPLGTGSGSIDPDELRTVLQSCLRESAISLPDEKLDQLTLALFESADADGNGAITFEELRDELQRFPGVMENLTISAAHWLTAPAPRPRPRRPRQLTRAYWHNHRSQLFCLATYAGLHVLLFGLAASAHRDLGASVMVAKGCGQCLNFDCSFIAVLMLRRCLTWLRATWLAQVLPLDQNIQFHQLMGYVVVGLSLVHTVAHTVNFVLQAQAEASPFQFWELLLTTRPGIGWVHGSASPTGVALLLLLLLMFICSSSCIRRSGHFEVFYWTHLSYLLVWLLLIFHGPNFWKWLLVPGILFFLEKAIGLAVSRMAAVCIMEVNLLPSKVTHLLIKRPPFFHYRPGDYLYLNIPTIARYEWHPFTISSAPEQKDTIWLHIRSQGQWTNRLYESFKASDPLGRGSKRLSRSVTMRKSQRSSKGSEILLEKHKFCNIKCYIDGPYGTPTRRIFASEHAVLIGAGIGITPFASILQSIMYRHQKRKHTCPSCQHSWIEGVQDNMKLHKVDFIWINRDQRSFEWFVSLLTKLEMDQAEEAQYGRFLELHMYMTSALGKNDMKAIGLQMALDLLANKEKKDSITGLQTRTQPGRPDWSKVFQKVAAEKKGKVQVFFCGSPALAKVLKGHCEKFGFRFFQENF
Chain of Torsin-1A (Homo sapiens) (O14656 whole entry, looked up): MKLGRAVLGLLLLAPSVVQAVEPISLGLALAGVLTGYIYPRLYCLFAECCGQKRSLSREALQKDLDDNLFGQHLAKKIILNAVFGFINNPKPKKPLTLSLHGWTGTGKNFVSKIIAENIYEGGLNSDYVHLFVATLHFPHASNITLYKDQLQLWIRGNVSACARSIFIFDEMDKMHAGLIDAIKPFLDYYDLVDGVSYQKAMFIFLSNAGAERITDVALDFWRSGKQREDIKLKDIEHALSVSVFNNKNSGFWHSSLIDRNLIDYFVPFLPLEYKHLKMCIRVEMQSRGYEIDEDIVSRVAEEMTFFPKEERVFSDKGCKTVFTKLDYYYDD
Chain of NADPH oxidase 2 (Homo sapiens) (P04839 whole entry, looked up): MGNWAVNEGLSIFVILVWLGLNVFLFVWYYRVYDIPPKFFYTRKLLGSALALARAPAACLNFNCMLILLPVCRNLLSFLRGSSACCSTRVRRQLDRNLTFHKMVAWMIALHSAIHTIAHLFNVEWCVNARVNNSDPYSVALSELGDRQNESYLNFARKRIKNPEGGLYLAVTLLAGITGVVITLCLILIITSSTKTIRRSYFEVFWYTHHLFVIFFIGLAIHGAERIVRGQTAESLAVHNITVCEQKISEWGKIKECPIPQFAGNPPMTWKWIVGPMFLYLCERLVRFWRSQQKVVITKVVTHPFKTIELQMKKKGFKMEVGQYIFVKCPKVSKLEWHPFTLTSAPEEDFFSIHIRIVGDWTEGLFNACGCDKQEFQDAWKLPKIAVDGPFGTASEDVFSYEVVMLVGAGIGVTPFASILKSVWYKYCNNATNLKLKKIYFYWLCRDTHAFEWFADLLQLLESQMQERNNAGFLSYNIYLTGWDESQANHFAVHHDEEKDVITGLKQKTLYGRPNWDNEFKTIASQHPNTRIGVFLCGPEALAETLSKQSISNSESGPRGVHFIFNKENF
Chain of NADPH oxidase 4 (Homo sapiens) (Q9NPH5 whole entry, looked up): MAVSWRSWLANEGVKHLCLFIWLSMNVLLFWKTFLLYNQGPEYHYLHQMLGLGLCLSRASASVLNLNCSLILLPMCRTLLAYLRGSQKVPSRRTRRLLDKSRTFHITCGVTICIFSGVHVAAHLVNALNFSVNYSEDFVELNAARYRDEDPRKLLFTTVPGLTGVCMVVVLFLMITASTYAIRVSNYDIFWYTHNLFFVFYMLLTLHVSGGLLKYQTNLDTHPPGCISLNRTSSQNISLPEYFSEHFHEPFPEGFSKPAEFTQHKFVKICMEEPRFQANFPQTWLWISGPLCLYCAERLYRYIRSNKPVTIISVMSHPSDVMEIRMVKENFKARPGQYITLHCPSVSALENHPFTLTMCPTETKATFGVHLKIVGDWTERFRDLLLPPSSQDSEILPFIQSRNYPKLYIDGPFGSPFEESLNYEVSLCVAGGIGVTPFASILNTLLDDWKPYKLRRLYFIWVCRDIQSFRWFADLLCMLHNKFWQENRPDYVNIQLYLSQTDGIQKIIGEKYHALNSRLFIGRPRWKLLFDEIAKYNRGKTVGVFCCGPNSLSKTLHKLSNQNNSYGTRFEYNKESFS
Chain of Streptavidin (Streptomyces avidinii) (P22629 whole entry, looked up): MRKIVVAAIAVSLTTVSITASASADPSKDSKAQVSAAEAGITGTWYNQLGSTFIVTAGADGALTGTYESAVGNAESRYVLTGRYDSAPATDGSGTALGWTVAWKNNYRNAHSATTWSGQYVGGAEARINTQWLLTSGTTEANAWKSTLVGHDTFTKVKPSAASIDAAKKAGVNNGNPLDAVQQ

Row | Compound | composite z-score [1] | z-score [2] | z-score [3] | z-score [4] | composite z-score [5] | composite z-score [6] | composite z-score [7] | composite z-score [8] | composite z-score [9] | z-score [10] | composite z-score [11] | z-score [12] | z-score [13] | z-score [14] | z-score [15] | z-score [16] | z-score [17] | z-score [18] | z-score [19] | z-score [20]
1 | COC(=O)C(CC#Cc1ccc2c(c1)[C@]1(C(=O)N2)[C@H](C(N)=O)[C@H]2C(=O)O[C@H](c3ccccc3)[C@H](c3ccccc3)N2[C@@H]1c1ccc(O)cc1)C(=O)OC | -0.156 | -0.229 (inactive) | 0.182 (inactive) | -0.909 (inactive) | -1.09 | -0.504 | -0.372 | 0.488 | -0.295 | 1.66 (inactive) | -0.696 | 14.5 (active) | 1.23 (inactive) | 0.974 (inactive) | 0.37 (inactive) | 0.331 | 1.32 (inactive) | 0.297 (inactive) | 1.1 | 0.685
2 | C=CCN1C(=O)[C@@]2(O[C@@H](CCO)[C@H]([Si](C)(C)c3ccc(OC)cc3)[C@H]2C)c2cc(N(C=O)c3ccccc3)ccc21 | 0.125 | -7.99 (inactive) | 16.9 (active) | -4.02 (inactive) | -0.387 | -0.0044 | 0.0589 | 0.0237 | 0.207 | 1.55 (inactive) | -0.16 | 24 (active) | 7.57 (inactive) | -0.599 (inactive) | 0.279 (inactive) | 0.183 | -0.477 (inactive) | 0.638 (inactive) | -0.174 | -3.16
3 | O=C1c2ccccc2C(=O)c2cc([C@H]3Oc4ccccc4S(=O)(=O)N4CCC[C@@H]34)ccc21 | -0.0879 | -4.31 (inactive) | 4.29 (inactive) | -1.21 (inactive) | -0.615 | -0.0079 | -0.474 | -0.122 | -0.441 | 3.11 (inactive) | -0.0625 | 8.47 (active) | 0.452 (inactive) | 0.544 (inactive) | -1.29 (inactive) | 1.1 | 0.0288 (inactive) | -1.18 (inactive) | 0.489 | 0.326
4 | COCCOC(=O)N1C(=O)[C@@]2(c3cc(C#CCCO)ccc31)[C@H](c1ccccc1OCCO)N1[C@H](c3ccccc3)[C@H](c3ccccc3)OC(=O)[C@H]1[C@@H]2C(=O)NC[C@H](O)c1ccccc1 | 0.142 | -4.1 (inactive) | 1.42 (inactive) | -1.44 (inactive) | 0.506 | 0.209 | 1.94 | 0.552 | 1.56 | 2.96 (inactive) | -0.0222 | 3.88 (inactive) | 0.965 (inactive) | 0.673 (inactive) | 0.442 (inactive) | 2.31 | 1.59 (inactive) | 1.52 (inactive) | -0.0153 | 2.07
5 | NC(=O)N1C(=O)C2C(C1=O)C1C=C(c3ccc(CO)cc3)C2C(C2CC2)N1Cc1cc2c(cc1Br)OCO2 (stereo not given) | 0.0262 | -1.15 (inactive) | 7.31 (inactive) | -1.34 (inactive) | 0.368 | 0.134 | 0.32 | 0.127 | 1.39 | 0.737 (inactive) | 0.0671 | 14.4 (active) | 0.537 (inactive) | -0.429 (inactive) | -1.43 (inactive) | 0.215 | 2.92 (inactive) | 1.48 (inactive) | -0.201 | 0.485
6 | C=CCNC(=O)[C@H]1[C@@H]2C(=O)O[C@@H](c3ccccc3)[C@@H](c3ccccc3)N2[C@@H](c2ccc(OCCO)cc2)[C@]12C(=O)Nc1ccc(C#CCCO)cc12 | -0.09 | -2.34 (inactive) | 0.0384 (inactive) | 0.8 (inactive) | -0.0494 | -0.0639 | 0.234 | 0.21 | 1.06 | 2.32 (inactive) | 0.0793 | 4.5 (inactive) | -0.407 (inactive) | -0.144 (inactive) | -2.03 (inactive) | 2.16 | 2.4 (inactive) | 1.18 (inactive) | 0.572 | 0.109
7 | COc1ccc(C#Cc2ccc3c(c2)[C@]2(C(=O)N3)[C@H](c3ccc(O)cc3)N3[C@H](c4ccccc4)[C@H](c4ccccc4)OC(=O)[C@H]3[C@@H]2C(=O)N2CCN(c3ncccn3)CC2)cc1 | 0.167 | -1.76 (inactive) | 0.478 (inactive) | 0.708 (inactive) | 1.13 | 0.18 | 0.246 | 0.923 | 0.262 | 1.77 (inactive) | 0.312 | 1.28 (inactive) | 0.22 (inactive) | 1.19 (inactive) | 0.564 (inactive) | 0.26 | 0.393 (inactive) | 0.0458 (inactive) | 1.21 | 0.214
8 | CCCC[C@@H](O)C1=C(C)C[C@H]2C(=O)N(C)C(=O)[C@H]2[C@H]1CO | -0.0163 | -1.36 (inactive) | 0.0423 (inactive) | -2.14 (inactive) | -0.242 | -0.0736 | 0.0651 | -0.0216 | 1.18 | 3.62 (inactive) | -0.239 | 3.54 (inactive) | -0.526 (inactive) | -0.224 (inactive) | -1.56 (inactive) | 0.8 | -1.32 (inactive) | 0.914 (inactive) | 0.794 | 2.36
